Data published in the supplement of paper PMC11732987, “Enantioselective OTUD7B fragment discovery through chemoproteomics screening and high-throughput optimisation” (Communications Chemistry, 2025).

What was measured:
Test in all cases: log2 ratio of Biotin-Ahx-Ub-VS probe labelling (fragment/DMSO); higher = less target engagement (more negative = stronger competition), active = hit call of the paper (q ≤ 0.05, log2 ratio ≤ -1)
Settings in all cases: compound concentration: 200 uM; treatment time: 3 h
ALG13 = target: T1, ALG13 (UniProt Q9NP73)
T1 sequence (whole entry): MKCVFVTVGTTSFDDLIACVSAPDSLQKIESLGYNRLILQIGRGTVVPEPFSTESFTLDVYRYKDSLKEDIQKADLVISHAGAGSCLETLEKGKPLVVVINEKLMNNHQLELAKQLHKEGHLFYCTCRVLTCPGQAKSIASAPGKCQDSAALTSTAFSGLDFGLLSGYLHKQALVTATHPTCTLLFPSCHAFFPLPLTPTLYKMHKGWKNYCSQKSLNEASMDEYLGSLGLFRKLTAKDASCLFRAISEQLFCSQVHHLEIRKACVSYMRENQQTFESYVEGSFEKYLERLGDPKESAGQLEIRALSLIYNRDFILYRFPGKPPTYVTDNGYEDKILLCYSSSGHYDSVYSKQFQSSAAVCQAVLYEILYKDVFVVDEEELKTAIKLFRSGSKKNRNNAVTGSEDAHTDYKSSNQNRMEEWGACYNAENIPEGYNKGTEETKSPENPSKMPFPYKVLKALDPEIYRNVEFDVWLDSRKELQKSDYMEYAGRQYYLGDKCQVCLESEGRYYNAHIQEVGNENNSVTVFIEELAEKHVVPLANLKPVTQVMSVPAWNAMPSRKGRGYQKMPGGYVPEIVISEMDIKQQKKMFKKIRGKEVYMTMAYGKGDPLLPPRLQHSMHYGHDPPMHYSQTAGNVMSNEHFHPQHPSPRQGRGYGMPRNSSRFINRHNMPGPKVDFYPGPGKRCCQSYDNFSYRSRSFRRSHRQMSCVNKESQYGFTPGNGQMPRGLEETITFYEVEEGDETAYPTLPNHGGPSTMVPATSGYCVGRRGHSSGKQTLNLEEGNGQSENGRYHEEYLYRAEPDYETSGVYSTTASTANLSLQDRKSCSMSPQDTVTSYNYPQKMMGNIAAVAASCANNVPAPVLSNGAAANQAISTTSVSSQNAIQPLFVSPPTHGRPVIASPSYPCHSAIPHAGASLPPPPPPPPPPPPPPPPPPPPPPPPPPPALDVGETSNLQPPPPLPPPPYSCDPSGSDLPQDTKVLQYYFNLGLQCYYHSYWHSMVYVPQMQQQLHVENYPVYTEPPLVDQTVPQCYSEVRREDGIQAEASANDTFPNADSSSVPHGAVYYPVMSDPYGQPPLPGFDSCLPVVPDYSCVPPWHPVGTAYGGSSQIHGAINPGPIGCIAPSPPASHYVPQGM
Outline: (§1)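 Using Biotin-Ahx-Ub-VS at 0.5 µM final for 1 h, DUBs were labelled in HEK293T lysate (495 µg per sample) that had first been treated in triplicate with fragment at 200 µM or vehicle for 3 h. NeutrAvidin enrichment, LysC and trypsin digestion and diaPASEF LC-MS/MS followed. Spectronaut label-free quantities were global-median-normalised. Values are average log2 fragment/vehicle ratios by unpaired t-test, using proteins with ≥2 unique peptides.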

ATXN3 = ATXN3 (UniProt P54252)
Chain of ATXN3 (P54252 whole entry): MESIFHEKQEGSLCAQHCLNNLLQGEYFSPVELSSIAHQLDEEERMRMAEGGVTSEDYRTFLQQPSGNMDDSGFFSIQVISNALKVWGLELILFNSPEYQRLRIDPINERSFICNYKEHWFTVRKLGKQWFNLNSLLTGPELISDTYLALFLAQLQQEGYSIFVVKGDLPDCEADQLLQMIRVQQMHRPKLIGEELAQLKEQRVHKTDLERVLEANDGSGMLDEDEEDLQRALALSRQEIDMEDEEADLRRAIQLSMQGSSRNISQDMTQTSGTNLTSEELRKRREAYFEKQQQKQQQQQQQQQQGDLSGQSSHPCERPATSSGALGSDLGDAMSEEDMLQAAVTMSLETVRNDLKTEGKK
Outline: as §1

BAP1 = target: T2, BAP1 (UniProt Q92560)
T2 sequence (whole entry): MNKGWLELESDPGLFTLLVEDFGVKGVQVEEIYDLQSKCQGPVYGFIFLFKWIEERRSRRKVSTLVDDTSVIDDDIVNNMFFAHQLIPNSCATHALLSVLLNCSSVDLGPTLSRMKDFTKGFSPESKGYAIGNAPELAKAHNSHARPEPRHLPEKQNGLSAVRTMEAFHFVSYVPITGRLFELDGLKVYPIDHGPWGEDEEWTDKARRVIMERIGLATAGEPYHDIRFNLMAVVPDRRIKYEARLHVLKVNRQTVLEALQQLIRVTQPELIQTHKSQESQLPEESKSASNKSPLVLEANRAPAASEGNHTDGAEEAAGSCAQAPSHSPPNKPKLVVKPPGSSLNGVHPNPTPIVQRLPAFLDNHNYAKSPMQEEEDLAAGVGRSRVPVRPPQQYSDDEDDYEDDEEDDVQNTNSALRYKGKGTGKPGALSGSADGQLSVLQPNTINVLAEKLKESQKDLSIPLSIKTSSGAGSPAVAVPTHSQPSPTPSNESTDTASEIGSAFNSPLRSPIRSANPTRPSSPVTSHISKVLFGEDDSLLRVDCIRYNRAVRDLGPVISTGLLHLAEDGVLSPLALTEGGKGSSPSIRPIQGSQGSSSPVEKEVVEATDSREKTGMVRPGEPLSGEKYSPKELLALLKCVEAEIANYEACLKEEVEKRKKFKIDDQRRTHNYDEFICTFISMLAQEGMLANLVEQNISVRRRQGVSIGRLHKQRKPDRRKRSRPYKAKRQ
Outline: as §1

EIF3F = EIF3F (UniProt O00303)
Chain of EIF3F (O00303 whole entry): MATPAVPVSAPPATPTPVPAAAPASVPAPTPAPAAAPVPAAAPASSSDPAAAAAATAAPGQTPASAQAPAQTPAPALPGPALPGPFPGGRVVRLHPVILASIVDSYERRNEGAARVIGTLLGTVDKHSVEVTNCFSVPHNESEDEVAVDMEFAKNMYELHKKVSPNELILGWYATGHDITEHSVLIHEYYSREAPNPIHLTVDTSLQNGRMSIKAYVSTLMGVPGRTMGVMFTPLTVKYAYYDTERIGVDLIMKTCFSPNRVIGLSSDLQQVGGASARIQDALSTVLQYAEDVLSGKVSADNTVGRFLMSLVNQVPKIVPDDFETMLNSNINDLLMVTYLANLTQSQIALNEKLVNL
Outline: as §1

EIF3H = EIF3H (UniProt O15372)
Chain of EIF3H (O15372 whole entry): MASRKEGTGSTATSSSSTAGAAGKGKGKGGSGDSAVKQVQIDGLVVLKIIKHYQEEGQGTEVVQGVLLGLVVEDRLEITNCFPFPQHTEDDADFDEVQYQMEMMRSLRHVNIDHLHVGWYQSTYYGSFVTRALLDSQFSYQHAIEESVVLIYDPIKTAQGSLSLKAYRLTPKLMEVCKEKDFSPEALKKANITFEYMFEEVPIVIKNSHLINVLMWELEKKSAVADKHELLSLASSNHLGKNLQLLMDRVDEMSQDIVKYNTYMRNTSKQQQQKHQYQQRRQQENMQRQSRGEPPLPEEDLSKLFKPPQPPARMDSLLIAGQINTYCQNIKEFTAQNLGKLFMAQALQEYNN
Outline: as §1

FAM105A = target: T3, FAM105A (UniProt Q9NUU6)
T3 sequence (whole entry): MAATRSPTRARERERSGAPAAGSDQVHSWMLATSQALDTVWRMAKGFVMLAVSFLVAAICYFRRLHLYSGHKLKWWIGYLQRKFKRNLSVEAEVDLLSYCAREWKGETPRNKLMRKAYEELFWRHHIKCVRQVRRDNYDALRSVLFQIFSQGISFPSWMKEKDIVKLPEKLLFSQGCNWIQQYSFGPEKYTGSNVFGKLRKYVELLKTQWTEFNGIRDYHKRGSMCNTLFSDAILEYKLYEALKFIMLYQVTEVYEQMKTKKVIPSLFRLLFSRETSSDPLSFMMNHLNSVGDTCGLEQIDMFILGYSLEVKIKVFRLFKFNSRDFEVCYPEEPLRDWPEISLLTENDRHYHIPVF
Outline: as §1

OTUB1 = OTUB1 (UniProt Q96FW1)
Chain of OTUB1 (Q96FW1 whole entry): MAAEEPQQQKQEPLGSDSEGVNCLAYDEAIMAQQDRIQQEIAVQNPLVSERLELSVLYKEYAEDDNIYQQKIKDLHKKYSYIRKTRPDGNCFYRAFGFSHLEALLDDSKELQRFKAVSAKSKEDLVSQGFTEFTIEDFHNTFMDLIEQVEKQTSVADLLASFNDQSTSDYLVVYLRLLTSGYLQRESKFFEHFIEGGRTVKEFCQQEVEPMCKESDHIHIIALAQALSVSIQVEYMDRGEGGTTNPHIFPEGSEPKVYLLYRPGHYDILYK
Outline: as §1

OTUD4 = target: T4, OTUD4 (UniProt Q01804)
T4 sequence (whole entry): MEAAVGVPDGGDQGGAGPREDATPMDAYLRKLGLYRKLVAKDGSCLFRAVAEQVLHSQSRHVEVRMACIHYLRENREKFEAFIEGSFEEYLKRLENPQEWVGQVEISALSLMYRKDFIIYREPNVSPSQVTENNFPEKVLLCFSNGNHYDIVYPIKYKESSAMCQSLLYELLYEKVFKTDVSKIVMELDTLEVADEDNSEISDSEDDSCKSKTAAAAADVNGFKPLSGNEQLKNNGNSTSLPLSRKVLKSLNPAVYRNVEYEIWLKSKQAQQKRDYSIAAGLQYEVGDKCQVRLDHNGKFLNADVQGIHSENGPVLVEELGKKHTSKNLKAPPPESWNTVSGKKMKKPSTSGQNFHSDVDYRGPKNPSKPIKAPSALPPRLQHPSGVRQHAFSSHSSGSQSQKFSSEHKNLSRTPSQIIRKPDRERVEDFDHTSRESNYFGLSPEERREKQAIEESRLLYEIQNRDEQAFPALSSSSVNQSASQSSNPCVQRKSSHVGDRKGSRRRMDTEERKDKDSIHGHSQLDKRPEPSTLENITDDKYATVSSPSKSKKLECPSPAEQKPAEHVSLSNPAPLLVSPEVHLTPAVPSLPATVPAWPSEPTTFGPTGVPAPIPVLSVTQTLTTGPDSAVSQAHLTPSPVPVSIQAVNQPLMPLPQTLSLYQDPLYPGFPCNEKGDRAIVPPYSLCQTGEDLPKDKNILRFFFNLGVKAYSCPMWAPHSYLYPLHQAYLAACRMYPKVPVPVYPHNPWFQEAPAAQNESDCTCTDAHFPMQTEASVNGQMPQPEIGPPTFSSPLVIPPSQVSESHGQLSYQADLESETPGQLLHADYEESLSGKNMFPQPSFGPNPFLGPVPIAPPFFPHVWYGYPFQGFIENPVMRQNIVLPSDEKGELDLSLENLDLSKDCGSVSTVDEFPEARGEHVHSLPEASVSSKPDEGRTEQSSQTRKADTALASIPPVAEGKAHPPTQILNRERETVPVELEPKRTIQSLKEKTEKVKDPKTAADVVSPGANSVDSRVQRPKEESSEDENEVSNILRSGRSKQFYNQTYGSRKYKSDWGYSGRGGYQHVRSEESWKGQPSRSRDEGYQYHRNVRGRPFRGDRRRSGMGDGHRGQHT
Outline: as §1

OTUD5 = target: T5, OTUD5 (UniProt Q96G74)
T5 sequence (whole entry): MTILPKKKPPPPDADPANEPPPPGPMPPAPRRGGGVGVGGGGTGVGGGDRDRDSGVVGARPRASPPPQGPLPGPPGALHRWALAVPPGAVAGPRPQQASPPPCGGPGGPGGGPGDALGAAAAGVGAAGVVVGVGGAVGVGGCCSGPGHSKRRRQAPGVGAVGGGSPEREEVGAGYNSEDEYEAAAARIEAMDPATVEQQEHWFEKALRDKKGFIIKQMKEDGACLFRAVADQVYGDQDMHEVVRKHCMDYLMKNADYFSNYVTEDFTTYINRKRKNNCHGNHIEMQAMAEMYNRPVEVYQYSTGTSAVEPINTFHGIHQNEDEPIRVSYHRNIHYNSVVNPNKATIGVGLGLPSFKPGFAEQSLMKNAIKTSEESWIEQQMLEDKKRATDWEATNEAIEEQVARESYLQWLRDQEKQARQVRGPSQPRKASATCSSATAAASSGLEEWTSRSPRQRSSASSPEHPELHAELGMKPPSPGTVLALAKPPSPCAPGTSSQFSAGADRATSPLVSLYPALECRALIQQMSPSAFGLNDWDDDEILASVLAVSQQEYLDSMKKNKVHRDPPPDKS
Outline: as §1

Measured: log2 ratio of Biotin-Ahx-Ub-VS probe labelling

Cc1cccnc1NC(=O)C1CCN(C(=O)CCl)CC1.Cl
inactive: ALG13 0.0719 | ATXN3 -0.281 | BAP1 -0.703 | EIF3F -0.244 | EIF3H 0.146 | FAM105A -0.0889 | OTUB1 -0.251 | OTUD4 -0.365 | OTUD5 -0.447
